Compound activity from PubChem BioAssay.
Vaccinia Venus: qHTS for Stage-Specific Inhibitors of Vaccinia Orthopoxvirus: Venus Reporter Primary qHTS; Vaccinia virus Venus reporter expression, fluorescence; Potency, µM (doses to about 36.5 µM), for the others: top-dose activity change, negative = inhibition, usual class: inhibitors; 330,000 compounds, 0.46% hits; AID 720580, 2013; calls by dose curve; tested in A549 cells; note: potency is the fitted concentration of half-maximal effect; nearly all actives have a fitted effect of over 30% in size
VACV mCherry inh: qHTS for Stage-Specific Inhibitors of Vaccinia Orthopoxvirus: mCherry Reporter Primary qHTS. Vaccinia virus mCherry reporter infection, fluorescence. 310,000 compounds, 0.63% hits. Potency, µM (doses to about 36.5 µM), for the others: at the highest dose activity change, negative = inhibition, actives largely listed as inhibitors; calls by dose curve; tested in A549 cells; note: potency is the fitted concentration of half-maximal effect; nearly all actives have a fitted effect of over 35% in size
LASV entry inh: qHTS for Inhibitors of binding or entry into cells for Lassa Virus. 300,000 compounds, 1.2% hits. Potency, µM (doses to about 37.9 µM), for the others: top-dose activity change, negative = inhibition, usual class: inhibitors. Lassa virus pseudotype entry inhibition, cell reporter; calls by dose curve; tested in HEK293 cells; note: potency is the fitted concentration of half-maximal effect; nearly all actives have a fitted effect of over 50% in size
HCMV antiviral: qHTS Assay for inhibitors of the human cytomegalovirus (HCMV). activity change, negative = inhibition, % at 57.5 µM. 410,000 compounds, 4.5% hits. HFF cells, HCMV-luciferase reporter, 72 h; active compounds read low. AID 1259415, 2018; in the data active = activity change below about -60%; inconclusive = no clear call, values can overlap the other calls; inactive = above about -39%
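Human foreskin fibroblasts infected with luciferase-reporter HCMV at MOI 1 PFU/cell, compounds at two doses. Luciferase measured 72 h post infection; normalized to buffer-only basal and Salinomycin (10uM) controls.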
HCV inhibitor: qHTS Assay for Inhibitors of Hepatitis C Virus (HCV). Potency, µM (highest dose often 41.8 µM), for the others: top-dose activity change, negative = inhibition, most hits filed as inhibitors. 340,000 compounds, 3.4% hits. Huh7.5.1 HCVcc-Cre infection, luciferase reporter, 44 h; active = well fitted inhibition curve with a large enough effect; inconclusive = small, poorly fitted or top-dose-only effect, or another doubt; inactive = no such curve, though single readings can be large or run the other way; note: potency is the fitted concentration of half-maximal effect
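1,000 cells/well; 4 h culture; + compound; + HCVcc-Cre (~0.5 moi); 44 h; luciferase substrate, RT 15 min; read 15 sec.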
MARV entry inh: qHTS for inhibitors of binding or entry into cells for Marburg Virus | AID 540276, 2011 | Marburg virus pseudotyped entry inhibition, cell reporter | 300,000 compounds, 1.8% hits | Potency, µM (titrated, usually from 37.8 µM), without a hit: top-dose activity change, negative = inhibition, most hits filed as inhibitors; calls by dose curve; tested in HEK293 cells; note: potency is the fitted concentration of half-maximal effect
An asterisk follows results filed as active; i = inactive; ? = inconclusive; . = no result given; [ ] = dose if it differs, or a comment. An excerpt weighted towards active compounds, which were near 7.8% of everything screened. % is set by controls: 0 for no effect and ±100 for the full control effect.

SMILES	Vaccinia Venus	VACV mCherry inh	LASV entry inh	HCMV antiviral	HCV inhibitor	MARV entry inh
CCOC(=O)c1c(-c2ccccc2)nc2c(C)cccn12	.	.	0.8%	-21.2	-16.9%	19.7%
CCN(CC)S(=O)(=O)c1cccc(NC(=O)C(=O)c2c(-c3ccccc3)cc3ccccn23)c1	-20.7%	?	-20.1%	-75.3*	?	?
CCN(CC)S(=O)(=O)c1ccc(N2CCOCC2)c(NC(=O)c2ccccc2F)c1	4.7%	i	?	-64.6*	-25.3%	?
Cc1cccc(Cn2cnc3c(cnn3-c3ccc(Cl)cc3)c2=O)c1	-5.5%	-4.7%	?	8.7	.	-21.0%[46.1 µM]
COc1ccc(CN(C)Cc2nc(Cc3cccc(F)c3)no2)c2cccnc12	?	?	?	-82.2*	10µM*	?
CC(=O)c1c(C(C)=O)c(C)n(-c2cccc([N+](=O)[O-])c2)c1C	-25.6%	i	19.8%	-15.4	-7.9%	32.0%
CCCNC(=O)C(C)n1nc(C)c2c(C)n(-c3ccccc3)nc2c1=O (configuration not stated)	-9.4%	-10.0%	1.8%[46.1 µM]	-15.7	.	.
CCOc1cc(NC(=O)c2ccco2)c(OCC)cc1NC(=O)Cc1cccc(OC)c1	-20.6%	.	?	-33.2	12.6µM*	2.7%
Cc1cc(C)nc(S[C@H]2C[C@@H](C(=O)N3CCN(c4ccccc4F)CC3)N(Cc3ccccc3C(F)(F)F)C2)n1	-3.6%	-1.3%	.	.	.	.
CCc1ccc(-n2nc(C)c3c(C(=O)Nc4cc(C)c(Cl)cc4OC)cc(C)nc32)cc1	-11.2%	-6.5%	23.5%[46.1 µM]	14.0	.	.
O=C(Nc1nc(COc2ccccc2)cs1)C1CCC1	.	.	?	9.0	?	-29.2%
Cc1ccc(C)c(Cn2c3ccccc3c3cnn(CC(=O)NC4CCCCCC4)c(=O)c32)c1	-9.0%	-1.0%	5.9%[46.1 µM]	7.4	.	-3.4%[46.1 µM]
COc1ccc(CC(=O)Nc2nc(C(C)(C)C)cs2)cc1	-28.5%	?	4.47µM*	?	10µM*	?
COc1ccc(S(=O)(=O)c2cc3cc(C(C)(C)C)cc(O)c3oc2=O)cc1	-0.5%	-17.3%	-4.2%[46.1 µM]	3.1	.	-2.7%[46.1 µM]
O=C(CC(=O)N/N=C/c1ccc(C(=O)O)cc1)NCCc1ccccc1	.	.	.	-97.2*	3.7%	.
CCOc1ccc(NC(=O)C2CCN(c3nnc(-n4c(C)ccc4C)s3)CC2)cc1	-13.1%	-6.0%	4.4%[46.1 µM]	-30.0	.	-1.7%[46.1 µM]
O=C(Cn1ncc(Cl)c(Cl)c1=O)N1CCOCC1	?	?	?	-99.0*	?	?
CCC(=O)c1ccc(OCC(=O)Nc2cc(S(=O)(=O)N3CCCCC3)ccc2OC)cc1	.	.	.	-5.0	11.2µM*	.
C(=N\Nc1nc(-c2ccccc2)cs1)/c1cccnc1	.	.	?	48.6	?	?
Cc1cccc(OCC(=O)Nc2ccc3c(c2)nc(CCNC(=O)c2ccco2)n3C)c1	-8.3%	-13.5%	-2.7%[46.1 µM]	-15.8	.	-23.9%[46.1 µM]
Cc1ccc2[nH]c(=O)c(CN(CC3CCCO3)S(=O)(=O)c3c(C)ccc4nsnc34)cc2c1 (configuration not stated)	.	.	?	-3.7	-18.7%	?
C=CCN1C(=O)NC(=O)/C(=C/c2ccoc2)C1=O	19.2%	-3.8%	7.0%	?	-3.4%	?
CS(=O)(=O)N(Cc1ccccc1)c1ccccc1C(=O)Nc1ccccc1C(=O)NCc1ccco1	.	.	-1.6%	-2.7	-15.0%	4.11µM*
O=C(NCc1nc2cccnc2n1Cc1ccc(F)cc1)c1ccccc1C(F)(F)F	-10.9%	i	6.3%[46.1 µM]	-60.6*	.	.
O=C1c2ccccc2C(=O)c2c1ccc1c(=O)n(-c3ccccc3)[nH]c21	-2.2%	-11.2%	8.3%	-65.2*	?	-18.3%
SMILES	Vaccinia Venus	VACV mCherry inh	LASV entry inh	HCMV antiviral	HCV inhibitor	MARV entry inh
COc1ccccc1C(=O)Nc1ccc2nc(SCC(=O)N(C)c3ccccc3)sc2c1	?	-28.1%	?	-65.2*	.	?
COc1ccc(NC(=O)COC(=O)c2cccn2C)cc1S(=O)(=O)N1CCCCC1	-12.8%	i	9.0%[46.1 µM]	-69.1*	?	?
CC(C)(C)c1csc(NC(=O)Cn2cnc3ccccc3c2=O)n1	-7.3%	i	-2.3%	36.7	14.1µM*	-10.0%
S=C(NCc1ccccc1)N1CCn2cccc2C1c1cccnc1 (configuration not stated)	-5.9%	-10.5%	?	-71.5*	-4.8%	?
COc1ccc(-c2cc(C(F)(F)F)n3nc(C(=O)Nc4cc(Cl)cc(Cl)c4)cc3n2)cc1	-11.0%	-7.1%	-1.9%[46.1 µM]	13.7	.	0.2%[46.1 µM]
CC(=O)c1ccccc1NC(C(=O)Nc1c(C)cccc1C)C1CCCC1 (configuration not stated)	.	.	.	-5.4	.	.
Cc1[nH]c2ccc(C(=O)OC(C)C(=O)NC3CCCCC3C)cc2c1C (configuration not stated)	.	.	.	-36.1	22.4µM*	.
O=C(N/N=C/c1sc(N2CCOCC2)nc1-c1ccccc1)c1cccc(S(=O)(=O)N2CCCC2)c1	?	?	?	-111.5*	3.55µM*	?
CCCCN(CCCNC(=O)c1cc(Nc2ccc(OC)c(OC)c2)nc2ccccc12)Cc1ccccc1	-9.3%	-23.1%	?	-18.3	.	?
Clc1ccc(/C=C\c2nccc3c2[nH]c2ccccc23)cc1	-25.2%	?	.	22.6	?	-15.6%[46.1 µM]
Cc1ccc(Cn2nc(C)c(NC(=O)CSc3nc4c(c(C(F)(F)F)n3)CCc3ccccc3-4)c2C)cc1	-8.1%	-28.9%	2.7%	?	?	24.5%
Cc1ccccc1C(=O)Nc1ccc(C(=O)OCc2cc(=O)n3nc(C(C)C)sc3n2)cc1	-21.4%	-19.5%	?	-15.2	.	.
COc1cc2c(cc1OC)C1(CCCC1)C(N)=C2C#N	?	.	?	?	3.16µM*	?
CC12CCC3C(CCC4(O)CC(O)CCC34C=O)C1(O)CCC2C1=CC(=O)OC1 (configuration not stated)	1µM*	?	0.708µM*	-100.2*	?	0.447µM*
CCc1nn2c(=O)cc(COC(=O)c3ccco3)nc2s1	0.9%	-2.2%	?	-8.7	.	.
c1coc(C2Nc3ccccc3-c3nc4ccccc4n32)c1 (configuration not stated)	?	?	?	36.3	12.6µM*	?
COc1ccccc1CNc1ncnc2c1c(-c1ccccc1)cn2-c1cccc(C)c1	-19.8%	-15.1%	-14.1%[46.1 µM]	-60.5*	.	.
CCC(c1nnnn1C(C)(C)C)N1CCN(c2cc(Cl)ccc2C)CC1 (configuration not stated)	-28.9%	.	12.6µM*	-14.5	-17.6%	10µM*
